Source: PubChem BioAssay
Sampled rows, rich in hits. Any-hit rate of the full collection: about 11%.
Pf growth 96h – P. falciparum growth inhibition at 96 hour, primary screen for plastid delayed-death inhibitors; P. falciparum luciferase reporter growth, 96 h; Potency, µM (series often up to 28.7 µM), hits mostly inhibitors; actives 6.9% (n = 320,000)
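Readout is luminescence from an integrated firefly luciferase in P. falciparum. Red cells, 2% hematocrit and 0.05% parasitemia final, were cultured with compound through two parasite generations (96 hours) at 37 C, 5% CO2.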
VACV Venus inh – vaccinia inhibition (Venus reporter) | Vaccinia virus Venus reporter expression, fluorescence | Potency, µM (doses to about 36.5 µM), usual class: inhibitors | actives 0.46% (n = 330,000) | AID 720580; calls by dose curve; tested in A549 cells; also: nearly all actives have a fitted effect of over 30% in size
VACV mCherry inh – inhibitors of vaccinia virus infection (mCherry reporter signal); Potency, µM (titrated, usually from 36.5 µM), usual class: inhibitors; AID 720579; Vaccinia virus mCherry reporter infection, fluorescence; actives 0.63% (n = 310,000); calls by dose curve; tested in A549 cells; also: nearly all actives have a fitted effect of over 35% in size
NS1 inh – blocks influenza NS1 protein function | AID 2326 | Potency, µM (series often up to 46.1 µM) | actives 0.4% (n = 270,000); calls by dose curve; also: actives are rising curves; nearly all actives have a fitted effect of over 50% in size
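Compounds were scored for reversing the slow growth caused by influenza A NS1 in S. cerevisiae, measured by optical density at 600 nm. Assay medium contained 2% galactose at pH 6.0; NS1-free yeast of the same strain were the positive control.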
Pf growth 48h – inhibits P. falciparum growth in the first generation, 48 h | P. falciparum luciferase growth in erythrocytes, 48 h | AID 504832 | Potency, µM (doses to about 28.7 µM), usual class: inhibitors | actives 5.9% (n = 310,000)
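Firefly luciferase activity from engineered P. falciparum reports growth; inhibitors lower the luminescent signal. Cultures contained 2% hematocrit erythrocytes at 0.1% final parasitemia.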
HCV inh – inhibitors of hepatitis C virus infection | actives 3.4% (n = 340,000) | Potency, µM (top dose mostly 41.8 µM), hits mostly inhibitors | Huh7.5.1 HCVcc-Cre infection, luciferase reporter, 44 h
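Luciferase read-out (15 sec integration) after a 15 min room-temperature substrate step quantifies HCVcc-Cre infection. Cells, 1,000 per well, had compound added 4 h post-plating, then virus at ~0.5 moi, and were cultured 44 h.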
NS1 inh valid – validation of influenza NS1 protein function inhibitors; shares compounds with NS1 inh; influenza NS1 function cell assay, 15-point titration; activity change, negative = inhibition, % at 32.9 µM; 1,400 tested, under 10 active; AID 492980; calls by dose curve
CLK4 ADP-Glo – CLK4 (human) kinase inhibition, ADP-Glo confirmation. shares compounds with Pf growth 48h. recombinant Clk4, RS peptide, ADP-Glo luminescence. Potency, µM (titrated, usually from 80 µM), actives largely listed as inhibitors. actives 80% (n = 65). AID 1969
Target sequence (Q9HAZ1 whole entry, looked up): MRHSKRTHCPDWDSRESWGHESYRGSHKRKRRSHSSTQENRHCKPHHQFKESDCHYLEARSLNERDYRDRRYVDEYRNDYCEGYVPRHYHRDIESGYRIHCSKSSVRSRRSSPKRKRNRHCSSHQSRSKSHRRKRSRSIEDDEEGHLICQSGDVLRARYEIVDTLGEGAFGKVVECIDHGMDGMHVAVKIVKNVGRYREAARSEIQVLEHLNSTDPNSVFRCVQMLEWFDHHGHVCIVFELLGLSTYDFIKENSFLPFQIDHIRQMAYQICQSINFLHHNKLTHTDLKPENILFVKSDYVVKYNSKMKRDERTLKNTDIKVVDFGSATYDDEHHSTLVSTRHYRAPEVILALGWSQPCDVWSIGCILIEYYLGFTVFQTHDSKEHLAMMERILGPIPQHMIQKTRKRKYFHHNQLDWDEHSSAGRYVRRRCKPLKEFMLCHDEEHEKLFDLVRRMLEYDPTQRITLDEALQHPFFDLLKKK
CLK4 cf ADP-FP – confirmation of human CDC-like kinase 4 (CLK4) inhibitors; AID 1983; recombinant Clk4, ADP Transcreener FP, RS peptide; Potency, µM (titrated, usually from 80 µM), usual class: inhibitors; shares compounds with Pf growth 48h; actives 70% (n = 65)
Numbers stand for hits; . = inactive; ? = inconclusive; / = not tested or not shown; ! = not active in a repeat; [ ] = dose if it differs, or a comment. Unless noted, calls follow the shape of the dose curve; as a rule, active = well fitted curve in the direction sought with a large enough effect; inconclusive = small, poorly fitted or top-dose-only effect, or another doubt; inactive = no such curve, though single readings can be large; an effect the other way counts as inactive or inconclusive.

SMILES	Pf growth 96h	VACV Venus inh	VACV mCherry inh	NS1 inh	Pf growth 48h	HCV inh	CLK4 ADP-Glo	CLK4 cf ADP-FP	others
Fc1cccc(CNc2ncnc3ccc(-c4ccoc4)cc23)c1	?	/	/	/	?	/	3.55µM	3.55µM
O=C(CSc1ccccc1F)NC(=O)NCc1ccco1	.	.	.	.	.	.	/	/
Clc1ccccc1-c1ccc2ncnc(NCc3cccs3)c2c1	3.7µM	/	/	/	5.86µM	/	6.31µM	?
COc1cccc(-c2ccc3ncnc(NCc4ccc5c(c4)OCO5)c3c2)c1	7.38µM	/	/	/	9.28µM	/	1.26µM	2.24µM
COc1cc(/C=N/NC(=O)c2ccccn2)ccc1OC(=O)c1ccc(Br)cc1	.	.	.	.	.	/	/	/
CC1Cc2ccccc2N1S(=O)(=O)c1cccc(C(=O)NCCCO)c1 (stereo unspecified)	?	.	.	.	.	.	/	/
Cc1cccc(CNc2ncnc3ccc(-c4ccc5c(c4)OCCO5)cc23)c1	3.29µM	/	/	/	4.65µM	/	0.562µM	0.708µM
Cc1[nH]c2ccccc2c1C(O)CN1CCN(c2cccc(C(F)(F)F)c2)CC1 (stereo unspecified)	?	?	.[1.46 µM]	?	?	.	/	/	NS1 inh valid=?
Cc1ccccc1S(=O)(=O)c1cc(C#N)c(=O)[nH]c1N	.	.	.	/	.	.	/	/
Cc1cccc(CN2CCN(Cc3ccc(-n4cccn4)cc3)CC2CCO)n1 (stereo unspecified)	.	/	/	.	.	.	/	/
c1cncc(CNc2ncnc3ccc(-c4ccc5c(c4)OCO5)cc23)c1	.	/	/	/	?	/	0.126µM	0.0891µM
Cc1csc(CNc2ncnc3ccc(-c4ccc5c(c4)OCO5)cc23)c1	3.29µM	/	/	/	10.4µM	/	0.159µM	0.159µM
COc1cccc(-c2ccc3ncnc(NCc4cc(C)cs4)c3c2)c1	4.15µM	/	/	/	6.57µM	/	0.891µM	1.26µM
COc1ccc(/C=N/OCC(=O)Nc2cc(C)on2)cc1OC	.	.	.	.	.	.	/	/
Cc1c(/C=N/NC(=O)COc2ccccc2[N+](=O)[O-])c2ccccc2n1C	.	/	/	.	.	?	/	/
O=C(c1cc(-c2ccc(Cl)c(Cl)c2)on1)N1CCCCCC1	.	.	.	.	.	.	/	/
c1nc(NCc2ccc3c(c2)OCO3)c2cc(-c3ccc4c(c3)OCCO4)ccc2n1	?	/	/	/	13.1µM	/	1.78µM	2.24µM
COc1cc2c(cc1OC)C(C)N(C(=O)c1cc3c(s1)-c1c(C)cccc1OC3)CC2 (stereo unspecified)	?	/	/	.	?	?	/	/
COc1ccc(NC(=S)NCCc2c[nH]c3ccccc23)c(OC)c1	?	.	.	.	?	.	/	/
Cc1csc(CNc2ncnc3ccc(-c4cccnc4)cc23)c1	10.4µM	/	/	/	?	/	4.47µM	11.2µM
Cc1cccc(N2CCN(S(=O)(=O)c3ccc4c(c3)n(C)c(=O)c(=O)n4C)CC2C)c1 (stereo unspecified)	/	/	/	.	.	.	/	/
COc1ccc(-c2csc(N)n2)cc1F	.	/	/	/	.	.	/	/
Cc1cccc(-c2ccc3ncnc(NCc4cccs4)c3c2)c1	3.29µM	/	/	/	3.7µM!	/	7.94µM	15.8µM
Cc1cccc(CNc2ncnc3ccc(-c4cccnc4)cc23)c1	6.57µM	.	.	/	11.7µM	/	2.82µM	5.01µM
O=C(COC(=O)c1cccc([N+](=O)[O-])c1)NC1CCCC1	.	/	/	.	.	.	/	/
SMILES	Pf growth 96h	VACV Venus inh	VACV mCherry inh	NS1 inh	Pf growth 48h	HCV inh	CLK4 ADP-Glo	CLK4 cf ADP-FP	others
Fc1cccc(CNc2ncnc3ccc(-c4cccc(Cl)c4)cc23)c1	2.94µM	/	/	/	6.57µM	/	7.08µM	12.6µM
COc1ccc(CC(=O)Nc2cccc(C(=O)NN3C(=O)c4ccccc4C3=O)c2C)cc1	.	.	.	.	.	.	/	/
CC(=O)Nc1ccc(NS(=O)(=O)c2cc3c4c(c2)CC(=O)N4CCC3)cc1	/	.	.	/	/	/	/	/
O=C(NCCNC(=O)c1ccccc1F)c1ccco1	?	.	.	.	.	.	/	/
O=C1CCSC2(C(=O)N(Cc3ccc(F)cc3)c3ccccc32)N1c1ccccc1 (stereo unspecified)	/	.	.	/	/	/	/	/
Cc1cccc(CNc2ncnc3ccc(-c4ccoc4)cc23)c1	8.28µM	.	?	/	14.7µM	/	0.251µM	0.282µM
CCCCCCCN1C/C=C\C(c2ccc(OC)cc2)N(Cc2ccc(F)cc2)C(=O)[C@H]1Cc1ccccc1 (stereo partly specified)	?	.	.	?	?	.	/	/	NS1 inh valid=.
CCC(C)(C)n1nnnc1CN(Cc1ccco1)Cc1cc2cc3c(cc2[nH]c1=O)OCO3	.	.	.	.	?	.	/	/
Cc1cccc(CNc2ncnc3ccc(-c4cccc(C)c4)cc23)c1	3.7µM	/	/	/	13.1µM	/	14.1µM	?
Cc1csc(CNc2ncnc3ccc(-c4ccc5c(c4)OCCO5)cc23)c1	?	/	/	/	11.7µM	/	0.447µM	0.562µM
O=C(NNC(=S)Nc1ccccc1Cl)C1CC1	.	.	.	.	.	.	/	/
Cc1cccc(CNc2ncnc3ccc(-c4ccc5c(ccn5C)c4)cc23)c1	1.85µM	/	/	/	3.29µM	/	?	?
CN(C)S(=O)(=O)c1cccc(C(=O)OCC(=O)c2ccc3c(c2)NC(=O)CO3)c1	.	.	.	?	.	.	/	/	NS1 inh valid=.
Cc1cccc(-c2ccc3ncnc(NCc4cccnc4)c3c2)c1	?	/	/	/	9.28µM	/	6.31µM	10µM
Cc1ccc(C(=O)N/C(=C\c2ccc(-c3ccc(Br)cc3)o2)C(=O)NC2CCS(=O)(=O)C2)cc1 (stereo unspecified)	.	.	.	?	.	?	/	/	NS1 inh valid=.
COc1cc(/C=C(\C#N)c2nc3ccccc3[nH]2)ccc1OCc1ccc(F)cc1	/	.	.	/	/	/	/	/
Cc1csc(CNc2ncnc3ccc(-c4ccccc4Cl)cc23)c1	2.62µM	/	/	/	9.28µM	/	8.91µM	?
COc1cccc(-c2ccc3ncnc(N(C)Cc4ccco4)c3c2)c1	14.7µM	/	/	/	?	/	0.355µM	0.447µM
Cc1ccc(NC(=O)c2ccc(=O)[nH]n2)cc1C	.	.	.	.	.	.	/	/
COc1ccc(CNC(=O)C2CSCCS2)cc1 (stereo unspecified)	.	/	/	.	.	.	/	/
c1coc(-c2ccc3ncnc(NCc4cccs4)c3c2)c1	?	/	/	/	?	/	28.2µM	28.2µM
Cn1ccc2cc(-c3ccc4ncnc(NCc5ccc6c(c5)OCO6)c4c3)ccc21	?	/	/	/	13.1µM	/	?	.
COc1cc(/C=C\C(=O)NCc2ccc3[nH]c(C)cc3c2)cc(OC)c1OC	13µM	.	?	1.3µM	12µM	.[8.37 µM]	/	/	NS1 inh valid=.
c1cncc(CNc2ncnc3ccc(-c4ccoc4)cc23)c1	?	/	/	/	?	/	0.562µM	1µM
O=C(Nc1ccccc1Cl)Oc1ccc2ccccc2c1	.	/	/	?	.	/	/	/	NS1 inh valid=.
Cc1csc(CNc2ncnc3ccc(-c4ccoc4)cc23)c1	?	/	/	/	13.1µM!	/	0.562µM	0.562µM
Clc1cccc(-c2ccc3ncnc(NCc4ccc5c(c4)OCO5)c3c2)c1	1.47µM	/	/	/	6.57µM	/	?	?
Clc1cccc(-c2ccc3ncnc(NCc4cccs4)c3c2)c1	3.29µM	/	/	/	11.7µM	/	3.98µM	7.94µM
